Assay outcomes as filed in PubChem BioAssay.
CYP2C9 act: activators of human CYP2C9; activation factor at 5 µM; recombinant CYP2C9, luciferin-H conversion, luminescence; active compounds read high; factor 1 = untreated enzyme, 0 = blocked; hit rate 1.4% among 96,000;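 active = activation factor of 2 or more for CYP2C9 at a 5 µM dose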;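 note: 0 = sulfaphenazole-blocked wells and 1 = vehicle-only wells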
Target sequence (P11712 whole entry, looked up): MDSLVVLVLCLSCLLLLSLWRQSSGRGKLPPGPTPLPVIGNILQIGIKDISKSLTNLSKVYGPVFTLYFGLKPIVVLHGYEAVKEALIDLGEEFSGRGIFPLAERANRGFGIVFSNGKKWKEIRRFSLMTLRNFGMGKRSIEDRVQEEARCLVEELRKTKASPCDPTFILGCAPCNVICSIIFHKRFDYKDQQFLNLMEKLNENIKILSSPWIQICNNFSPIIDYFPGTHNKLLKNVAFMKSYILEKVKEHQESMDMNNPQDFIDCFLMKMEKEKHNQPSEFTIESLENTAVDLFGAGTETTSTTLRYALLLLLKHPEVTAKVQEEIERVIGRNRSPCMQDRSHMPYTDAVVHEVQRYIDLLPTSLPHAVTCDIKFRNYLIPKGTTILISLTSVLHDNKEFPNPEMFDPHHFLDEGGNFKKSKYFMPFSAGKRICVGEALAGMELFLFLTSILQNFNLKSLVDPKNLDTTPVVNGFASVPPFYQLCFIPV
CYP2C19 act: activators of human cytochrome P450 2C19 | 96,000 tested, under 10 active | recombinant CYP2C19, luciferin-H EGE luminescence; active compounds read high; 0 = fully inhibited enzyme, 1 = untreated enzyme | AID 1025 | P33261 | activation factor at 5 µM;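 active = activation factor of at least 2 at 5 µM in the primary screen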;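 note: 0 = wells with 2.5 mM tranylcypromine and 1 = vehicle-only wells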
CYP2C19 inhib: human CYP2C19 inhibition; CYP2C19 Supersomes, luciferin-H EGE luminescence, 30 min; P33261; hit rate 21% among 96,000; inhibition, % at 5 µM;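 active = CYP2C19 inhibition above a set limit at 5 µM in the primary screen, cut at about 50% in these data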;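 note: plate controls were negative control wells for no effect and 2.5 mM tranylcypromine positive control for full effect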
CYP2C9 inhib: inhibitors of human CYP2C9 | P11712 | CYP2C9 Supersomes, luciferin-H conversion, luminescence | inhibition, % at 5 µM | hit rate 20% among 96,000 | AID 777;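 active = blocking of liver enzyme CYP2C9 beyond about 50% at 5 µM, limit read from the data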
PostGolgi yeast: growth inhibition of a yeast mutant, post-Golgi transport screen; AID 739; post-Golgi transport phenotypic cell assay; inhibition, % at 10 µM; hit rate 0.9% among 98,000;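 note: yeast cells grown in 1536-well plates; yeast grown about 18 h at 30C before absorbance read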
PostGolgi ctrl: growth of the yeast control strain, post-Golgi counter-screen; hit rate 5% among 98,000; efflux-deficient yeast background strain, growth absorbance A615, 16 h; inhibition, % at 10 µM
* = called active by the depositor; . = not tested or not shown. Compounds with a hit are over-represented: about 32% of the library has one in this group of screens. Cut-off read from the data, not from the text of the source, unless noted: active = inhibition above about 30%; inactive = the rest.

SMILES	CYP2C9 act	CYP2C19 act	CYP2C19 inhib	CYP2C9 inhib	PostGolgi yeast	PostGolgi ctrl
CCOc1cc(NS(=O)(=O)c2ccc(Cl)cc2)c(OCC)cc1NC(=O)CC(C)C	1.2	0.8	20	-21	-4	0
Nc1nonc1C(=O)NCCNCc1ccccc1	1.1	1	-4	-10	2	-1
Fc1cccc(Cl)c1Cn1nnc2c(N3CCC4(CC3)OCCO4)ncnc21	0.9	1	1	9	-6	9
CCCC(C)C(=O)Nc1nc(C)c(-c2csc(Nc3ccc(Cl)cc3)n2)s1 (stereo unspecified)	0.5	0.7	34	55*	0	34*
CC(Sc1nncn1C)C(=O)Nc1nnc(C(C)C)s1 (stereo unspecified)	1.1	1.1	-8	-6	-5	3
CCCNc1nc2c(c(=O)[nH]c(=O)n2C)n1Cc1cccc(Br)c1	1	1	3	0	-4	-7
CCCCn1c(NC(=O)c2ccc(Br)o2)c(S(=O)(=O)c2ccccc2)c2nc3ccccc3nc21	0.2	0.9	9	83*	10	16
Nn1c(CSc2ccccn2)nc2ccccc2c1=O	1	0.7	33	2	-1	7
COc1ccccc1-c1cc(C(=O)NC(C)C)no1	4*	0.8	16	-300	-3	13
CN1CCN(C(=O)c2cc3sccc3n2CC(=O)c2ccccc2)CC1	1.1	0.8	16	-6	1	13
C=CCOc1c(Br)cc(CNn2nnnc2N)cc1OCC	0.9	0.6	37	6	9	-5
CCOC(=O)N1CCC(NC(=O)c2cc(C(=O)NCC(OC)OC)ccc2CO)CC1	1	1	-4	-2	-2	1
CC1CN(C(=O)C(C)Sc2nc3ccccc3s2)CC(C)O1 (stereo unspecified)	0.6	0.1	94*	44	-5	7
CC(C)N1C2OC(C3OC4C(O3)N(C(C)C)S(=O)(=O)N4C(C)C)OC2N(C(C)C)S1(=O)=O (stereo unspecified)	0.9	0.9	9	5	104*	96*
C=C(C)COc1ccc(-c2[nH]ncc2-c2ccccc2OC)c(O)c1	0.1	0.3	75*	89*	54*	52*
CC(C)C(C(=O)Nc1ncn[nH]1)N1C(=O)c2ccccc2C1=O (stereo unspecified)	0.7	0.5	46	29	13	11
COc1ccccc1N1CCN(C(=O)C(Sc2ccccc2)c2ccccc2)CC1 (stereo unspecified)	0.4	0.4	61*	59*	9	10
CCN(C(=O)c1cnc(N2CCN(c3ncccn3)CC2)c2ccccc12)c1cccc(Cl)c1	0.2	0	97*	85*	2	13
c1cncc(-c2csc(NCc3ccco3)n2)c1	0.3	0.1	86*	74*	2	-2
NS(=O)(=O)c1ccc(NC(=S)NCc2ccc(Cl)cc2)cc1	1.8	0.6	38	-77	-8	17
CC(C)NC(=O)COC(=O)c1ccc(Oc2ccccc2)cc1	0.8	0.8	18	23	-2	-5
CCOc1ccccc1NC(=O)CSc1nnc(Cn2c(=O)sc3ccccc32)n1C	.	.	.	.	3	4
CN(Cc1ccccc1)C(=O)[C@H]1CCC(=O)N1Cc1ccco1	0.8	0.7	28	25	-1	-1
Cc1ccc(CNC(=O)CSc2c3c(nc4ccc(Cl)cc24)CCCC3)o1	0.4	0.6	36	61*	9	24
O=C(Nc1ccccc1)c1ccccc1NS(=O)(=O)c1ccc(Cl)s1	.	.	.	.	-8	44*
SMILES	CYP2C9 act	CYP2C19 act	CYP2C19 inhib	CYP2C9 inhib	PostGolgi yeast	PostGolgi ctrl
CN(CC(=O)O)S(=O)(=O)c1cc(Cl)ccc1Cl	1	0.9	6	-1	-6	4
Cc1ccsc1C(=O)OCc1csc(-c2ccccc2)n1	1.1	0.9	6	-6	5	6
O=C(CC1N=C2c3ccccc3N=C(SCc3ccc(F)cc3)N2C1=O)NCc1ccco1 (stereo unspecified)	0.7	0.9	12	32	17	24
CS(=O)(=O)N1CCN(C(=O)C(Sc2ccccc2)c2ccccc2)CC1 (stereo unspecified)	1	0.3	71*	2	-11	0
O=C(NCc1ccco1)c1ccc(Cn2c(=O)c3sccc3n(Cc3cccc(F)c3)c2=O)cc1	0.1	0.1	87*	85*	-6	38*
CC(=O)c1ccc(OCC(O)Cn2nnc3ccccc32)cc1 (stereo unspecified)	0.3	0.2	76*	72*	5	15
CC(C)CCn1c(S(=O)(=O)O)nc2ccccc21	0.9	0.8	18	8	-1	11
CCCCN(C)C(=O)c1oc2ccc(S(=O)(=O)N3CCCCCC3)cc2c1C	0.4	0.7	30	56*	0	14
OC(COc1ccc(Cl)cc1)CN1CCCCC1 (stereo unspecified)	1.2	1.1	-7	-23	0	4
Cc1cc(Nc2ccccc2)n(CCOC(=O)COc2ccccc2)n1	0.8	0.7	33	22	12	5
O=Cc1ccc(Sc2nnc(-c3ccccc3)o2)c([N+](=O)[O-])c1	0.9	0.7	27	13	5	25
COc1ccc(CN2C(=O)NC3(CCCCC3)C2=O)cc1F	1	0.8	19	-1	0	10
CCOC(=O)N1CCN(C(=O)c2nn(-c3cc(OC)cc(OC)c3)c(=O)c3ccccc23)CC1	0.2	0.4	63*	80*	-3	12
CCCc1ccc(C(=O)N2CCN(c3ccccc3OCC)CC2)cc1	0.2	0.1	88*	76*	1	24
CCCN1Cc2cccc(C(=O)N3CCN(c4cc(Cl)ccc4C)CC3)c2C1=O	0	0.1	89*	96*	-1	13
O=C1C2ON(c3ccc(Br)cc3)C(c3cccnc3)C2C(=O)N1C1CCCCC1 (stereo unspecified)	1	0.9	10	-1	102*	85*
Cc1ccc(NC(=O)CCn2cccc2)cc1C	0.9	0.1	85*	9	-4	6
c1ccc(CCn2c(C3CC3)nc3ccccc32)cc1	0.3	0	98*	66*	3	1
Fc1ccc(C(c2nnnn2Cc2ccccc2)N2CCSCC2)cc1 (stereo unspecified)	1	0.9	8	4	-6	11
Cc1ccc(Cl)cc1NC(=O)CCn1cccc1	1.2	0.8	18	-21	12	-6
NC(=O)c1ccsc1NC(=O)c1nc(-c2ccccc2)n(-c2ccccc2)n1	0.4	0.7	30	61*	73*	11
Cc1cccc(OCC(=O)Nc2ccc(C(=O)NCc3cccnc3)cc2)c1	0.6	0.5	53*	43	-3	6
NC(=O)CSc1nnc(CNc2cccc(Cl)c2)n1CCc1ccccc1	0.9	0.8	20	8	11	12
COc1ccc(NC(=O)c2cccc(NC(=O)C3C4CC5OC(=O)C3C5C4)c2)c(OC)c1 (stereo unspecified)	1	1	-4	5	-7	10
COc1ccc(-n2c(C)nc3cc(C(=O)NCCN4CCOCC4)ccc32)cc1	0.7	0.8	16	27	2	2
O=S(=O)(c1cccc(-c2nnc(SCc3nc4ccccc4s3)o2)c1)N1CCOCC1	0.5	0.5	51*	50	14	28
O=C(CSc1nc2ccccc2c(=O)n1CC1CCCCC1)N1CCOCC1	0.7	0.9	13	30	1	15
CCOC(=O)C1CCN(Cc2ccccc2C(F)(F)F)CC1	0.7	0.7	26	34	.	.
